The full list was thinned out, with hits kept by preference.
CBX7 inh = blocks human CBX7 binding to H3K27me3 peptide; O95931; AlphaScreen His6-CBX7 / biotin-H3K27me3 peptide binding; hits give low values; normalised signal (fraction of DMSO) (concentration not given with the values); 66,000 compounds, 1.1% hits; AID 1224903; in the data active means normalised signal below about 0.5
Target sequence (O95931 whole entry, looked up): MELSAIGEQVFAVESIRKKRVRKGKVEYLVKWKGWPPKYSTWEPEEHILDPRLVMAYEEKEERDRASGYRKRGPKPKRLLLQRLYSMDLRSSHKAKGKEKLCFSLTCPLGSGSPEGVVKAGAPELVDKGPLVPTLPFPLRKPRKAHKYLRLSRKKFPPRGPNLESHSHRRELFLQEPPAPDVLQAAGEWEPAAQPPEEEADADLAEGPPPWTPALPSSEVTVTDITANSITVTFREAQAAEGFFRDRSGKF
Hits are given with their value.

What do the screens show for `COc1cc(C)c(S(=O)(=O)NCCc2c(C)[nH]c3ccc(C)cc23)cc1C`?
CBX7 inh: 0.38

Results for Cc1ccc(CCN2CC(C(=O)NCCCN3CCCC3=O)CC2=O)cc1 (stereo unspecified) ?
CBX7 inh: inactive

How did COc1ccc(Cn2c(=O)[nH]c3cc(C(=O)NC4CCN(Cc5ccccc5)CC4)ccc3c2=O)cc1 do in these assays?
CBX7 inh: inactive

What do the screens show for `COc1ccc(OC)c(-n2cnc3cc(C(=O)NCC(OC)OC)ccc32)c1`?
CBX7 inh: inactive

How did CCc1ccccc1NS(=O)(=O)c1ccc2[nH]cc(C(=O)NCCOC)c(=O)c2c1 do in these assays?
CBX7 inh: inactive

How did COc1ccc(S(=O)(=O)Nc2ccc(-c3csc(-c4ccccc4)n3)cc2)cc1 do in these assays?
CBX7 inh: inactive

How did CCN(CC)S(=O)(=O)c1ccc(C(=O)NCCc2cc3ccc(C)cc3[nH]c2=O)cc1 do in these assays?
CBX7 inh: inactive

How did COc1ccc(-c2noc(COc3cc(C)c(Cl)c(C)c3)n2)cc1 do in these assays?
CBX7 inh: inactive

What do the screens show for `CC1CCN(Cc2nc(-c3ccccc3)no2)CC1`?
CBX7 inh: inactive

Results for Cc1ccc(NC(=O)CCCN2C(=O)c3cccnc3C2=O)cc1F ?
CBX7 inh: inactive

How did Nc1c2c(nc3sc4c(c13)CCCCC4)CCCCC2 do in these assays?
CBX7 inh: inactive

How did Cc1cc(N2CCN(C3CCCCC3)CC2)nc2cc(O)ccc12 do in these assays?
CBX7 inh: inactive

Results for COc1ccc(S(=O)(=O)N2CCC(C(=O)Nc3cccc(OC)c3)CC2)cc1 ?
CBX7 inh: inactive

Results for Cc1ccc(CNC(=O)CSc2nc3nc(C)c(Cc4ccccc4Cl)c(C)n3n2)cc1 ?
CBX7 inh: inactive

Results for COc1ccc(-n2cnc3cc(NCc4cccc(OC)c4OC)ccc32)cc1 ?
CBX7 inh: 0.2

What do the screens show for `CCCCN(C)S(=O)(=O)c1ccc(C(=O)Nc2nnc(-c3ccc(OC)cc3OC)o2)cc1`?
CBX7 inh: inactive

Results for CCN(CC)CCN1C(=O)Cn2c3c(c4cccc1c42)CCC3 ?
CBX7 inh: inactive

Results for CCOc1ccc(-c2cnc3ccccc3n2)cc1 ?
CBX7 inh: inactive

How did Cc1ccc(Cc2c(C)nc3c(C(=O)N4CCOCC4)cnn3c2C)cc1 do in these assays?
CBX7 inh: inactive

How did O=C(O)CC(NCc1cccnc1)c1cccs1 (stereo unspecified) do in these assays?
CBX7 inh: inactive

How did COc1ccccc1Nc1ncc(C(=O)N2CCN(c3ccccn3)CC2)c2ccccc12 do in these assays?
CBX7 inh: inactive

How did O=C(CCCN1C(=O)c2cccnc2C1=O)N1CCN(c2ccccc2)CC1 do in these assays?
CBX7 inh: 0.49

What do the screens show for `COc1cc(OC)cc(-c2nnc(NC(=O)c3ccc(S(=O)(=O)N4CCCC(C)C4)cc3)o2)c1` (stereo unspecified)?
CBX7 inh: inactive

How did O=C(c1cn(-c2ccccc2)nc1-c1ccc(Cl)cc1)N1CCc2ccccc2C1 do in these assays?
CBX7 inh: inactive

How did COc1ccc(-c2nnc(NC(=O)c3ccc(S(=O)(=O)N(C)Cc4ccccc4)cc3)o2)cc1 do in these assays?
CBX7 inh: 0.0078

How did CCCCN(CCCC)S(=O)(=O)c1ccc(C(=O)Nc2nnc(-c3ccccc3Cl)o2)cc1 do in these assays?
CBX7 inh: inactive

What do the screens show for `O=C(Nc1c(-c2ccccc2)nc2ccccn12)c1ccccc1Br`?
CBX7 inh: inactive

How did CC(C)n1cnc2cc(NCc3cccc4ccccc34)ccc21 do in these assays?
CBX7 inh: 0.25

What do the screens show for `CCCn1cnc2cc(NCc3ccccc3OCC)ccc21`?
CBX7 inh: inactive

What do the screens show for `Cc1ccc(C(NC(=O)C(C)C)c2cc(Cl)c3cccnc3c2O)cc1` (stereo unspecified)?
CBX7 inh: inactive

What do the screens show for `Cc1cccc2nc(-c3ccc(N(C)C)cc3)c(Nc3ccc4c(c3)OCO4)n12`?
CBX7 inh: inactive

How did CCc1cc2c(=O)c(-c3ccc4c(c3)OCO4)c(C)oc2cc1OC(C)=O do in these assays?
CBX7 inh: inactive

What do the screens show for `CCOc1ccc(NC(=O)CSc2nnc(Cc3cc(=O)[nH]c(=O)[nH]3)n2-c2cccc(C)c2)cc1`?
CBX7 inh: inactive

What do the screens show for `Cc1ccsc1-c1ncnn1-c1ccc(Cl)cc1`?
CBX7 inh: inactive

What do the screens show for `Brc1ccc(-c2cnc3ccccc3n2)cc1`?
CBX7 inh: inactive

Results for COc1ccc(-c2nc3ccccn3c2Nc2ccc3c(c2)OCCO3)cc1 ?
CBX7 inh: inactive

Results for O=C(Nc1cccc(Cl)c1)c1nn2c(C(F)(F)F)cc(-c3ccccc3)nc2c1Br ?
CBX7 inh: inactive

How did Cc1nc2sc(C(c3cccs3)N3CCN(c4ccc(F)cc4)CC3)c(O)n2n1 (stereo unspecified) do in these assays?
CBX7 inh: inactive

How did CCN(CCNC(=O)CN1C(=O)CC(C)(C)Sc2ccccc21)c1ccccc1 do in these assays?
CBX7 inh: inactive

What do the screens show for `CCCC1=Nc2cc(C(=O)NCCCN3CC(C)CC(C)C3)ccc2Sc2ccccc21` (stereo unspecified)?
CBX7 inh: inactive

Results for Brc1ccc(Nc2nc(-c3ccc(I)cc3)cs2)cc1 ?
CBX7 inh: inactive

How did COc1cccc(Nc2nc(-c3ccc(-c4ccccc4)cc3)cs2)c1 do in these assays?
CBX7 inh: inactive

What do the screens show for `CCC(=C(c1ccc(OC)cc1)c1ccc(OC)cc1)c1cn(CCN(C)C)c2ccccc12`?
CBX7 inh: 0.32

What do the screens show for `CCOc1ccc2c(c1)c(=O)c(S(=O)(=O)c1ccccc1)cn2CC(=O)Nc1cccc(C)c1`?
CBX7 inh: inactive

How did O=C(CCCN1C(=O)c2cccnc2C1=O)N1CCN(c2ccccc2F)CC1 do in these assays?
CBX7 inh: 0.34

Results for Clc1ccccc1-c1nc(NCc2ccccc2)nc2ccc(Br)cc12 ?
CBX7 inh: inactive

What do the screens show for `COc1ccc(S(=O)(=O)NCCc2c(C)[nH]c3ccc(C)cc23)cc1`?
CBX7 inh: 0.45

What do the screens show for `Cc1nc(C)c(-c2csc(Nc3ccccc3)n2)s1`?
CBX7 inh: 0.48

What do the screens show for `COc1ccc(Nc2nc(-c3ccc(Cl)cc3)cs2)cc1`?
CBX7 inh: inactive

What do the screens show for `Fc1ccc(Nc2c(-c3cccnc3)nc3ccccn23)cc1`?
CBX7 inh: inactive

What do the screens show for `O=C(CSCc1ccccc1)Nc1nnc(Cc2ccc(Cl)cc2)s1`?
CBX7 inh: inactive

How did COc1ccc(OC)c(NC2c3ccccc3C(=O)N2c2ccc(Cl)cc2)c1 (stereo unspecified) do in these assays?
CBX7 inh: inactive

How did CCc1cc(-c2n[nH]c(C)c2Oc2ccccc2)c(O)cc1OC do in these assays?
CBX7 inh: inactive

Results for COc1cccc(CNc2ccc3c(c2)ncn3C(C)(C)C)c1OC ?
CBX7 inh: inactive

What do the screens show for `O=c1[nH]c2ccc(S(=O)(=O)NCCc3ccccc3)cc2[nH]1`?
CBX7 inh: inactive

Results for Cc1c(NC(=O)COc2ccc(Cl)cc2)cccc1-c1nc2ncccc2o1 ?
CBX7 inh: inactive

What do the screens show for `c1ccc(CCSc2nnc(-c3ccncc3)n2-c2ccccc2)cc1`?
CBX7 inh: inactive

Results for CC1(C)CC(=O)C2=C(C1)NC(=O)CC2c1ccc2ccccc2c1 (stereo unspecified) ?
CBX7 inh: inactive

How did CCCC(=O)NC(c1cccs1)c1cc(Cl)c2cccnc2c1O (stereo unspecified) do in these assays?
CBX7 inh: 0.27

High-throughput results from PubChem.
